Whole data set: some 33,000 sequences, median “E-score (-0.5 to 0.5)” near -0.053, cut for the highest 2% near 0.37. The list comes from a sample in which the highest values are over-represented; it also holds similar and randomly drawn sequences.
What follows are sequences tested against Hap1 (UniProt P0CE41) (assay: PBM E-score (8-mer binding enrichment) (E-score (-0.5 to 0.5)); higher = stronger / more preferred TF binding). Details: protein concentration: 200 nM; construct: GST-DNA-binding domain.
Procedure: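 Universal 'all 10-mer' protein binding microarrays (Agilent AMADID 015681) probed with GST-tagged S. cerevisiae TFs (full-length or DBD) made by in vitro transcription/translation (PURExpress), about 100-200 nM. Bound TF was detected with fluorescent anti-GST. Each ungapped 8-mer (which stands for itself and its reverse complement) is scored by the PBM enrichment score (E-score), a modified Wilcoxon-Mann-Whitney statistic from -0.5 to +0.5, computed with the Universal PBM Analysis Suite. Scale: above 0.35 generally sequence-specific binding.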

Sequence of UniProt P0CE41 (P0CE41 whole entry, the tested form may be a part): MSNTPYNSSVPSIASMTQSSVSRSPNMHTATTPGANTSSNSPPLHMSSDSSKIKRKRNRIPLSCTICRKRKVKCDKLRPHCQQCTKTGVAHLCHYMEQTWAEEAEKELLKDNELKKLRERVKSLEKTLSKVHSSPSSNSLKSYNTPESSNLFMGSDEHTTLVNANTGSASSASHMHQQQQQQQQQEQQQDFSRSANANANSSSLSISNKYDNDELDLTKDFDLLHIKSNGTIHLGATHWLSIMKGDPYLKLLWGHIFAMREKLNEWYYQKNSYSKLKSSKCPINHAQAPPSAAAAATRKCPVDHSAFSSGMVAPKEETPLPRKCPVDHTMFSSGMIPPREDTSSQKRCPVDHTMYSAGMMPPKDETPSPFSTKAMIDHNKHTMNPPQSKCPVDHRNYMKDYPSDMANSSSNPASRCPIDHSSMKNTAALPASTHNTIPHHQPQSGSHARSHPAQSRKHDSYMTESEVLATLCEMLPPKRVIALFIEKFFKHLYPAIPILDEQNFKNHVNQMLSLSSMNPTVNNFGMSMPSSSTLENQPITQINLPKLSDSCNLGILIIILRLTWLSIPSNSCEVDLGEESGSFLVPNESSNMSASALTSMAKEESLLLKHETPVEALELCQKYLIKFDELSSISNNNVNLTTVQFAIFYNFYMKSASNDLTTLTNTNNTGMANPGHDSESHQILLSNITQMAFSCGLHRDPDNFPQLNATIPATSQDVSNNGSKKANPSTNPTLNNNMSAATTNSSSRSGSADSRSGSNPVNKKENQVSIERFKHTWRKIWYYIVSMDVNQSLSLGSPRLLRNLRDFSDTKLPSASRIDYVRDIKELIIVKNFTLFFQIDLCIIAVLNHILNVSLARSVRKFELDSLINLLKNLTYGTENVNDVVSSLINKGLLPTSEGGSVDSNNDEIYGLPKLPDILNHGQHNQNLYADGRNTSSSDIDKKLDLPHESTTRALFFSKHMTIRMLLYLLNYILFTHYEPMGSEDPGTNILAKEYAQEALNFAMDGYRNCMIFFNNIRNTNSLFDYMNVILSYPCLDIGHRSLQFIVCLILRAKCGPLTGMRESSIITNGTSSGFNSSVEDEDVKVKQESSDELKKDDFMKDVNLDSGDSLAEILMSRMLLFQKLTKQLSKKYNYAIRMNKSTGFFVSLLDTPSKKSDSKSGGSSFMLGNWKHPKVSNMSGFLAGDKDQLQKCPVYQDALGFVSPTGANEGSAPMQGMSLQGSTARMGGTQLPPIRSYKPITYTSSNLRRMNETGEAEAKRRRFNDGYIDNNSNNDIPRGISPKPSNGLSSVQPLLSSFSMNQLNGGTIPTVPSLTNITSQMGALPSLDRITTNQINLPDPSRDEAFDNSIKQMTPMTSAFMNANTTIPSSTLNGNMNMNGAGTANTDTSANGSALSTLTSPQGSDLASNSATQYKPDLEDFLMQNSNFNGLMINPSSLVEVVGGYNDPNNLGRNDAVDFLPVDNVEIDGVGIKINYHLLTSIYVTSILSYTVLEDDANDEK

| Sequence | PBM E-score |
| --- | --- |
| CCGCCTCC | 0.0265 |
| ACTCGGAA | 0.344 |
| CCGTAGCG | 0.27 |
| ACGCAAAG | -0.0974 |
| CGATCGGC | 0.312 |
| AGATCCGC | 0.263 |
| CTAACCCC | 0.235 |
| GAATCAGC | -0.175 |
| AACAAAGG | 0.0332 |
| ACGCCCAA | -0.133 |
| CGGGACGA | 0.0655 |
| ACGGATTA | 0.142 |
| AATCCATG | -0.036 |
| CAGTTTGG | -0.204 |
| CACCCGGA | 0.364 |
| CAGGCCGG | 0.166 |
| AGATCCCG | 0.283 |
| ACCTCCGG | 0.454 |
| AGACGCGG | 0.0872 |
| CGGGAATA | 0.458 |
| CATCGCCC | 0.128 |
| AGCCGGGA | 0.231 |
| AGGAGTAG | -0.195 |
| ACTTCTGG | -0.297 |
| CTCGGGAC | 0.263 |

| Sequence | PBM E-score |
| --- | --- |
| ACAGACGC | -0.0711 |
| CCGGACAG | 0.382 |
| GACCGACC | 0.266 |
| AACAGATC | -0.0165 |
| CTAAAACC | 0.291 |
| AAAACCCC | 0.187 |
| ATAACTCG | 0.205 |
| AACACCGT | 0.245 |
| ATATCTCC | 0.437 |
| CTATCGGA | 0.452 |
| GCCCAGCA | -0.0648 |
| CCGATAAG | 0.431 |
| ACCGGGCG | 0.385 |
| TCTCAAGA | -0.0524 |
| AATCGCAC | -0.23 |
| GGCCCGCA | 0.157 |
| GCCATACC | 0.0518 |
| CCTGTGGA | -0.336 |
| CCGAGAAA | 0.4 |
| GCCCGACA | 0.255 |
| GCGGACGC | 0.0721 |
| AAGTTTAT | 0.145 |
| GCGATTCC | 0.211 |
| GGACTTAA | 0.443 |
| ACGGCCCA | 0.141 |

| Sequence | PBM E-score |
| --- | --- |
| ACGTCCGA | 0.386 |
| ATAGCCGG | 0.397 |
| AGCGATAG | 0.119 |
| ACACGGAT | 0.209 |
| TTCCGCAA | 0.263 |
| ACGGGGAG | -0.0069 |
| AAAATCCC | 0.0176 |
| CGCCGGAA | 0.357 |
| ATCCCAAC | -0.239 |
| ACCGGCGT | 0.282 |
| ACGGAAAC | 0.287 |
| GGGTAATA | -0.00588 |
| GGGCTACA | -0.0843 |
| ACAGGAGA | -0.131 |
| GGGGCGAA | 0.127 |
| ACGATACA | -0.216 |
| GACGGACC | 0.285 |
| GGTAGGAC | 0.0611 |
| GATCCGAA | 0.379 |
| CATAGGCG | -0.196 |
| AGTAGTAC | 0.105 |
| ATAGTAGC | 0.0136 |
| TAGTCCGA | 0.42 |
| AACTCCAT | 0.139 |
| AATTCCAT | 0.0073 |

| Sequence | PBM E-score |
| --- | --- |
| ATTTTCGA | -0.0541 |
| AACTCCGG | 0.481 |
| ACAGGCTG | -0.256 |
| ATTTCCAA | 0.0623 |
| ACGTCTAC | -0.179 |
| CTAACGGA | 0.38 |
| GAAGGTCC | 0.0808 |
| ACATCTCT | -0.0976 |
| CGCAGGGC | -0.0256 |
| ACGGCCGG | 0.392 |
| GGGCACCA | -0.0557 |
| GGGGTATA | 0.103 |
| CCGCCCGG | 0.411 |
| AACGGACA | 0.369 |
| ACTGGTAG | -0.206 |
| CGGCGGAA | 0.396 |
| CCCCCGGG | 0.324 |
| CACCGCAC | 0.0364 |
| GTACCGTA | 0.0486 |
| CCCCATCG | 0.172 |
| AATCCGGT | 0.418 |
| CGCGATAA | 0.115 |
| CAACAGAA | -0.227 |
| AAGATGGG | -0.126 |
| GAACGCAA | -0.0397 |

| Sequence | PBM E-score |
| --- | --- |
| GCGGAAAC | 0.24 |
| ACAGTGCT | -0.138 |
| ACTAGTCA | -0.241 |
| AACCCGGC | 0.333 |
| CCCCGATA | 0.44 |
| ATTCCGCA | 0.196 |
| GCGGACCC | 0.266 |
| CTTTCGGC | 0.348 |
| AAGCCCGT | 0.232 |
| CTCACGGA | 0.221 |
| GGGTGTTA | 0.0847 |
| GACTCCGA | 0.301 |
| AGGGCCTA | 0.0252 |
| TCCGGACA | 0.444 |
| TCCGTTAA | 0.408 |
| ATTCCGGA | 0.432 |
| AATGTCCG | 0.443 |
| GGTCCCGA | 0.231 |
| CCCCGGAC | 0.397 |
| CGCGGACA | 0.335 |
| AGGTCGCA | 0.101 |
| ACGGGAAA | 0.174 |
| ATTTCGGG | 0.29 |
| GCTCCGCA | 0.164 |
| GTTTCCAA | -0.238 |

| Sequence | PBM E-score |
| --- | --- |
| GGGACTAA | 0.0852 |
| AGAACATG | -0.0473 |
| AAGGCCGT | 0.212 |
| AAACGCCC | 0.263 |
| CATTTCCG | 0.352 |
| GTGCCGTA | 0.1 |
| GCCCGAGA | 0.391 |
| GGGCGGAC | 0.279 |
| CTCCTCCA | -0.216 |
| AATCCCGT | 0.372 |
| CCCCGGCG | 0.309 |
| CAAAGCAC | -0.138 |
| CACCGGGA | 0.261 |
| TTAGAAAA | -0.0981 |
| AACCGAGC | 0.371 |
| GGATCGAC | 0.17 |
| ACCGATAG | 0.373 |
| CAATTTGC | -0.103 |
| CCCTCACG | -0.262 |
| AAACCGGA | 0.328 |
| CATCTCCC | 0.104 |
| AAGGGTCG | 0.0795 |
| CCTTCAAG | -0.253 |
| CGGACAAG | 0.357 |
| TCCGGTCA | 0.385 |

| Sequence | PBM E-score |
| --- | --- |
| CGGCTTAA | 0.391 |
| GTCAGTCA | -0.172 |
| CCGATAAA | 0.461 |
| ACGGTATA | 0.0727 |
| TCATAGGA | -0.112 |
| TCGCCCGA | 0.362 |
| CTGAGATC | -0.171 |
| CCGTTATA | 0.311 |
| ATGGGTGA | -0.0877 |
| AGACTTAA | -0.18 |
| CACATCGC | 0.0343 |
| CGGATACA | 0.385 |
| AATCCGAT | 0.401 |
| TGTCCACA | -0.159 |
| ACTGCGTG | -0.275 |
| ACACCGGT | 0.359 |
| AGTGAGTC | -0.18 |
| AGGACGAC | -0.143 |
| AACTCGCG | 0.0253 |
| AATGGGCG | -0.0792 |
| ATAACGGA | 0.414 |
| ACGATACG | -0.263 |
| CACGGACG | 0.331 |
| CGGCTTAG | 0.229 |

— the supplement of paper PMC3334620
